# Screening results from PubChem BioAssay.
# MARV entry inh: inhibitors of Marburg virus binding or cell entry; Marburg virus pseudotyped entry inhibition, cell reporter; Potency, µM (top dose mostly 37.8 µM), for inactives: top-dose activity change, negative = inhibition, usual class: inhibitors; hit rate 1.8% among 300,000; AID 540276; calls by dose curve; tested in HEK293 cells
# RE007 growth inh: less growth of the S. pombe RE007 Vpr strain | S. pombe RE007 Vpr strain, BacTiter-Glo ATP luminescence, 24 h | Potency, µM (series often up to 92.2 µM), inactives show at the top dose activity change, negative = less growth, hits mostly inhibitors | hit rate 0.21% among 360,000 | AID 651644; active = well fitted falling curve with a large enough effect; inconclusive = small, poorly fitted or top-dose-only effect; inactive = no such curve, though single readings can be large or run the other way; note: nearly all actives have a fitted effect of over 50% in size
#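 Fission yeast RE007 carrying one integrated HIV-1 vpr copy, seeded at OD 0.01 in PMG+AL medium with 23 nL pinned compound. Grown 24 h at 30 degrees; viability read by BacTiter-Glo luminescence after 5 min.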
# FMDV inh: antivirals against foot and mouth disease virus; hit rate 1.2% among 410,000; FMDV antiviral cell-based qHTS; Potency, µM (doses to about 57.9 µM), without a hit: top-dose activity change, negative = inhibition, actives largely listed as inhibitors; calls by dose curve; tested in HEK293T cells; note: read-out not given here; nearly all actives have a fitted effect of over 45% in size
# Sm TGR inh: blocks Schistosoma mansoni thioredoxin glutathione reductase. Potency, µM (series often up to 114 µM), for the others: at the highest dose activity change, negative = inhibition, hits mostly inhibitors. hit rate 3% among 360,000. AID 485364. purified TGR, DTNB reduction, TNB absorbance 405 nm; note: nearly all actives have a fitted effect of over 60% in size
#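 TGR 20 nM + NADPH 100 uM (dispensed conc.), cpd preinc 15 min RT; start with NADPH (500 uM addition) then DTNB (15 mM addition). Kinetic TNB absorbance, 405 nm filter. Four-parameter Hill fit across titration.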
# HCV inh: blocks hepatitis C virus; AID 651820; Potency, µM (doses to about 41.8 µM), for the others: at the highest dose activity change, negative = inhibition, hits mostly inhibitors; Huh7.5.1 HCVcc-Cre infection, luciferase reporter, 44 h; hit rate 3.4% among 340,000
#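 1,000 cells/well; 4 h culture; + compound; + HCVcc-Cre (~0.5 moi); 44 h; luciferase substrate, RT 15 min; read 15 sec.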
# LASV entry inh: blocks Lassa virus binding to or entry into cells. AID 540256. Potency, µM (series often up to 37.9 µM), without a hit: at the highest dose activity change, negative = inhibition, actives largely listed as inhibitors. hit rate 1.2% among 300,000. Lassa virus pseudotype entry inhibition, cell reporter; calls by dose curve; tested in HEK293 cells; note: nearly all actives have a fitted effect of over 50% in size
# * marks the source's active call; other numbers are inactive results; ? = inconclusive; . = not tested or not shown; ! = not confirmed by another sample; [ ] = dose if it differs, or a comment. A selection: hits, their analogues and other compounds. The true share with any hit is near 7.2%. Unless noted, calls come from the whole dose curve; as a rule, active = well fitted curve in the direction sought with a large enough effect; inconclusive = small, poorly fitted or top-dose-only effect, or another doubt; inactive = no such curve, though single readings can be large; an effect the other way counts as inactive or inconclusive. % is set by controls: 0 for no effect and ±100 for the full control effect; potency is the fitted concentration of half-maximal effect.
SMILES,MARV entry inh,RE007 growth inh,FMDV inh,Sm TGR inh,HCV inh,LASV entry inh
COC(=O)c1c(C)nc(C)c2c(=O)oc3c(c12)CCCC3,13%,.,.,.,.,.
COc1ccc2c(Sc3ccc(Cl)cc3)c(C(=O)NCCCN3CCCCC3)[nH]c2c1,?,.,-1%,4%,.,-19%[46.1 µM]
COc1ccc(C(C(=O)NC2CCCCC2)N(C(=O)CCl)c2ccc(Cl)cc2)cc1 (stereo unspecified),?,-18%,16µM*,1.6µM*,0.56µM*,?
CCN(CC)CCn1c(=N)n(CCOc2ccccc2)c2ccccc21,4.1µM*,-18%,?,0%,10µM*,21µM*
CCCC(=O)NC(C)c1nc2ccccc2[nH]1 (stereo unspecified),.,-2%,-20%,4%,29%,.
CC1CN(c2ccc(Cl)cc2)c2nc3c(c(=O)[nH]c(=O)n3C)n2C1 (stereo unspecified),.,2%,0%,-2%,5%,.
Cc1ccc(S(=O)(=O)/N=C2\C(=O)c3ccccc3C([O-])=C2n2cc[n+](CCC(C)C)c2)cc1,?,-10%,.,-18%,18µM*,-16%
O=C(/C=C/c1ccccc1Cl)NNC(=O)c1ccncc1,.,1%,-12%,-1%,-3%,.
COC(=O)c1cc(=O)n(CCc2ccc(OC)c(OC)c2)c(=Nc2ccc(F)c(Cl)c2)s1,-2%,-20%,28µM*,-24%,?,.
O=C1CN(CC(=O)N2CCCCC2)c2ccccc2O1,11%,?,18%,11µM*,2%,2%
C=C1C(=O)OC2C=C(CO)CCC=C(CO)CC(OC(=O)C(C)C)C12 (stereo unspecified),?,16%,40µM*,.,?,?
Cn1c(=O)c2c(nc(NCCc3ccccc3)n2Cc2ccc(F)cc2)n(C)c1=O,.,3%,?,6%,?,.
CCc1cccc(NC(=O)C2CCN(S(=O)(=O)c3cccc(-c4noc(C)n4)c3)CC2)c1,.,.,-31%,5%,.,?
COc1ccc(CNC(=O)c2ccc(-c3nc(CSc4ccccc4)c(C)o3)cc2)cc1,.,.,-7%,-9%,.,6%[46.1 µM]
CC(=O)c1cccc(NC2c3ccccc3C(=O)N2Cc2ccco2)c1 (stereo unspecified),.,3%,?,?,?,.
CCOC(=O)c1[nH]c(C)c(/C(O)=C2\C(=O)C(=O)N(CCN3CCOCC3)C2c2ccco2)c1C (stereo unspecified),-9%[46.1 µM],2%,-7%,.,8%,-1%[46.1 µM]
CNc1cccc2c1C(=O)c1ccccc1C2=O,0%,-18%,11%,-2%,13µM*,?
Cc1nc2cnc(N3CCN(C)CC3)nc2n(CCc2ccccc2)c1=O,.,.,-5%,.,.,.
Cc1ccc(CNC(=O)Nc2ccc(F)cc2F)n1C,-4%[46.1 µM],-11%,-7%,32µM*,?,?
CCCCNC(=O)CS(=O)Cc1nc(-c2ccc(C)cc2)oc1C (stereo unspecified),.,24%,0%,45µM*,-11%,.
C=CCN1C(=O)NC(c2ccccc2)(C(F)(F)F)S/C1=C(\C#N)c1nnc(N2CCOCC2)n1-c1ccccc1 (stereo unspecified),-28%,11%,32µM*,-20%,?,-29%
O=C(N/N=C\c1ccc(CNS(=O)(=O)c2ccc(Cl)cc2)o1)C(=O)Nc1ccc(Oc2ccccc2)cc1,?,2%,3%,-19%,13µM*,?
COc1ccc(OC)c(NC(=O)CSc2c3c(nc4ccccc24)CCCC3)c1,10%[46.1 µM],.,?,-20%,.,?
CCCCCn1c(=N)n(CC(O)COc2ccccc2OC)c2ccccc21 (stereo unspecified),?,9%,?,4%,11µM*,?
CCCCSc1nc2c(cc1C#N)CCC2,-20%,3%,19%,0%,22µM*,?
SMILES,MARV entry inh,RE007 growth inh,FMDV inh,Sm TGR inh,HCV inh,LASV entry inh
COc1ccc(C(=O)C(CN2CCOCC2)c2ccccc2)cc1 (stereo unspecified),?,-21%,11µM*,-25%,?,13µM*
COc1ccc(N2CCN(C(=O)NCc3noc4ccccc34)CC2)cc1,.,.,-9%,0%,.,-4%[46.1 µM]
CCc1ccccc1NC(=O)Cc1ccc(-n2c(C)nc3cccnc32)cc1,.,.,-23%,-4%,.,1%[46.1 µM]
CCOC(=O)c1c(NC(=O)Cc2cccs2)sc(C)c1C,-16%,11%,.,7%,35µM*,-4%
Cc1ccc(NC(=S)c2nc3ccccc3[nH]2)c(C)c1,?,?,-52%,-26%,-15%,?
Cc1ccc2c(Cl)cc(Cl)c(OCC(=O)Nc3cccc(S(=O)(=O)N(C)C)c3)c2n1,0%,-3%,?,-20%,?,-11%
Cc1cc(C)cc(NC(=O)C(=O)NCC(c2cccnc2)N2CCc3ccccc32)c1 (stereo unspecified),.,.,-28%,3%,.,-1%[46.1 µM]
CC(C)(C)Nc1nc(OCC#N)nc(N2CCCCC2)n1,.,9%,?,19%,?,.
Cc1ccc2nc(CSc3nc(C)nc4c3oc3ccccc34)[nH]c2c1,.,.,-29%,.,.,.
O=C(O)CCCc1ccc(N(CCCl)CCCl)cc1,3.2µM*!,-8%[18.4 µM],-4%,50µM*,-15%[8.37 µM],-29%
O=C(NCCN1C(=O)S/C(=C\c2ccc(Cl)c([N+](=O)[O-])c2)C1=O)C1=COCCO1,?,-10%,-4%,-7%,11µM*,?
Cc1ccc(Nc2nc(-c3cccnc3)nc3ccccc23)cc1,4µM*,-11%,-19%,4%,1.1µM*,?
O=C(O)c1ccc(COc2ccccc2Cl)cc1,10%,-2%,52%,0%,23%,-8%
O=C(Oc1cccc2cccnc12)c1cccs1,-6%,5µM*,0%,-5%,?,?
CN(C)c1ccc(/C=N/Nc2nc3ccccc3o2)cc1,?,-8%,?,19%,10%,5.6µM*
CNC[C@H](O)c1ccc(O)c(O)c1,4%,1%[18.4 µM],-4%,14µM*,12%,-1%
Oc1c(C(c2ccccc2Cl)N2CCCC2)ccc2cccnc12 (stereo unspecified),.,?,?,?,10µM*,.
O=[N+]([O-])c1cccc(-c2csc(Nc3ccccc3)n2)c1,?,?,-10%,2%,1.6µM*,?
COc1ccc(-c2csc(NC(=O)C3CSC4(C)CCC(=O)N34)n2)cc1OC (stereo unspecified),0%,4%,-1%,-4%,?,-3%
O=C(CN1C(=O)NC2(CCCCCCC2)C1=O)Nc1c(Cl)cccc1Cl,.,-5%,-14%,.,9%,.
COc1ccc(/C=C/C2=CC(C)(C)NC(=S)N2)cc1OC,.,3%,-4%,2.8µM*,?,.
Cn1c(NCc2c[nH]c3ccccc23)nc2ccccc21,?,-18%,34%,-3%,-18%,?
CCC(C(=O)NCCC(C)C)n1ccc2cc(S(=O)(=O)N3CCCCC3)ccc21 (stereo unspecified),.,4%,-10%,4%,10µM*,.
